The record followed here is PubChem BioAssay (Tox21).

Values joined by “and” are separate entries in the source; they are usually repeats but may differ in a detail not shown here. Identical values can stand only once. Records with an inconclusive call do not appear. A structure can be active in one record and inactive in another. Active and inactive are the calls of the source. Unless noted, calls follow the shape of the dose curve; as a rule, active = well fitted curve in the direction sought with a large enough effect in the repeat runs; inconclusive = weak or mixed curves; inactive = no such curve, though single readings can be large; an effect the other way counts as inactive or inconclusive.

A short description of assay [1]: qHTS assay to identify small molecule antagonists of the estrogen related receptor (ERR) signaling pathway from Tox21 library - cell viability counter screen (AID 1224834). Also: nearly all actives have a fitted effect of over 30% in size. Also: potency is read from the fitted curve at half-maximal effect. Summed up:
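Cytotoxicity of test substances is gauged in the same ERR cells used for the antagonist screen, after 17.5 h of compound treatment at 37 C, by CellTiter-Fluor fluorescence measured after 30 min.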
(In general: Quantitative high-throughput screening tests each substance at several concentrations.)

Assay [2] in a line: qHTS assay to identify small molecule agonists of the constitutive androstane receptor (CAR) signaling pathway - cell viability counter screen (AID 1224836). Also: series mostly up to about 92 µM; nearly all actives have a fitted effect of over 45% in size. The method, boiled down: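 Multiplexed viability check: HepG2-CYP2B6-hCAR cells, 15-point compound dosing, 0.75 uM PK11195 final, 23 h at 37 C, CellTiter-Fluor fluorescence.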
Assay [3] can be described thus: qHTS assay to identify small molecule antagonists of the constitutive androstane receptor (CAR) signaling pathway - cell viability counter screen (AID 1224837). Also: series mostly up to about 92 µM; nearly all actives have a fitted effect of over 45% in size. The method, boiled down:
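Multiplexed cytotoxicity read-out for the CAR antagonist screen: double-stable HepG2-CYP2B6-hCAR cells co-treated with 50 nM CITCO (final) and compound over 15 concentrations, incubated 23 hr, then assessed by CellTiter-Fluor fluorescence.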

Assay [4] can be described thus: qHTS assay to identify small molecule antagonists of the estrogen related receptor signaling pathway with the pleiotropic PPARgamma coactivator (PGC) from Tox21 10K library - cell viability counter screen (AID 1224840; active = well fitted cell-killing curve with a large enough effect in the repeat runs, not every such curve was filed as active; also: nearly all actives have a fitted effect of over 40% in size; also: potency is read from the fitted curve at half-maximal effect). The method, boiled down: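 Step one, plate 2,000 PGC/ERR cells per well; step two, incubate 6 h at 37 C/5% CO2; step three, pin-transfer compounds; step four, incubate 17.5 h; step five, add CellTiter-Fluor and read fluorescence after 30 min.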

For assay [5], the target named is Thyrotropin receptor (Homo sapiens) (UniProt P16473). Briefly: qHTS assay to identify small molecule agonists of the thyroid stimulating hormone receptor (TSHR) signaling pathway (AID 1224843; calls by dose curve; also: nearly all actives have a fitted effect of over 45% in size; also: potency is read from the fitted curve at half-maximal effect). The method, boiled down: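 TSHR-expressing HEK293 cells (800 per well) were exposed to compounds for 30 min at room temperature. cAMP was then detected by HTRF competition with cAMP-d2 and anti-cAMP cryptate, read after 1 h at room temperature. Fifteen concentrations, triplicate.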
Thyrotropin receptor (Homo sapiens), sequence (P16473 whole entry, looked up): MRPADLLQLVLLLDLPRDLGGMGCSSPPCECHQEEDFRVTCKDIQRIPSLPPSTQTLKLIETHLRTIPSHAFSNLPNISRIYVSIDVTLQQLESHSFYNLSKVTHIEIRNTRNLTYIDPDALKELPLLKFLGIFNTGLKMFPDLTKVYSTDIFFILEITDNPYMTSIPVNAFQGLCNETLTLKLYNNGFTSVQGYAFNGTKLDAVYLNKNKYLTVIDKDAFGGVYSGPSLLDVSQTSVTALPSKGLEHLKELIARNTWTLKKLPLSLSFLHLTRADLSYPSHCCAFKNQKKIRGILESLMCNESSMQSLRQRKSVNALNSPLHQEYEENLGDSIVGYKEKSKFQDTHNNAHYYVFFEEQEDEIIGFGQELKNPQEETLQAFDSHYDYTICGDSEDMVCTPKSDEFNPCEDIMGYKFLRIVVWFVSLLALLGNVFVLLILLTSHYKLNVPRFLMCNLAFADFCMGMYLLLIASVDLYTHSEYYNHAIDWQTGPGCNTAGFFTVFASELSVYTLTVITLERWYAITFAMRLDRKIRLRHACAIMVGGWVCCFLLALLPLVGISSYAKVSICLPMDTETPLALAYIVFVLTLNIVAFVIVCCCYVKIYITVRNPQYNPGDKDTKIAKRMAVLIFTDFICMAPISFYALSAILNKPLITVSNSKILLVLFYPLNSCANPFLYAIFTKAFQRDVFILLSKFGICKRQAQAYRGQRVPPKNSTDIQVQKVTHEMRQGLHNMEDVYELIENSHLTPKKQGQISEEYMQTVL

Assay [6] is described as follows: qHTS assay to identify small molecule agonists of the hypoxia (HIF-1) signaling pathway - cell viability counter screen (AID 1224844; calls by dose curve; also: nearly all actives have a fitted effect of over 50% in size). Summed up:
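Tox21 10K compounds were added to HRE-bla ME-180 cells (0.5% dialyzed FBS) and incubated 17 hrs at 37C; ATP-based CellTiter-Glo luminescence then reported cell viability in the same wells.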

Assay [7] in a line: qHTS assay to identify small molecule agonists of H2AX (AID 1224845; active = well fitted activation curve with a large enough effect in the signal ratio in the repeat runs, not every such curve was filed as active; the % refers to the signal ratio; also: potency is read from the fitted curve at half-maximal effect). Summed up: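 Wild-type CHO-K1 cells plated overnight, then exposed 3 hr at 37C to compounds at 15 concentrations (0.76% DMSO). Lysed, then HTRF anti-pH2AX(S139)-cryptate/anti-H2AX-d2 detection after 24 hr at room temperature; emissions 665 and 620 nm.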
Assay [8] in a line: qHTS assay to identify small molecule agonists of H2AX - cell viability counter screen (AID 1224847; calls by dose curve; also: nearly all actives have a fitted effect of over 30% in size; also: potency is read from the fitted curve at half-maximal effect). Summed up:
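After overnight plating of 1000 CHO-K1 cells per well, a 15-concentration compound series was applied for 3 hr at 37C. Luminescence from CellTiter-Glo, read following 30 min at room temperature, reflected cell viability.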

Assay [9] in a line: qHTS RealTime-Glo MT Cell Viability Assay in HepG2 cells - 24 hour (AID 1224867). Also: nearly all actives have a fitted effect of over 50% in size. Summed up: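 HepG2 cells were seeded at 600 cells/well together with NanoLuc luciferase and a cell-permeant prosubstrate, preincubated 5 h at 37 C/5% CO2, then pin-dosed with compounds in DMSO. Nonlytic luminescence from viable cells was read at each time point.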
A short description of assay [10]: qHTS RealTime-Glo MT Cell Viability Assay in HEK293 cells - 32 hour (AID 1224868). Also: nearly all actives have a fitted effect of over 50% in size. Also: potency is read from the fitted curve at half-maximal effect. The method, boiled down:
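HEK293 cells were seeded at 600 cells/well together with NanoLuc luciferase and cell-permeant prosubstrate, preincubated 5 h at 37 C/5% CO2, then given compound in DMSO by pintool. Luminescence from viable-cell prosubstrate reduction was read repeatedly over 40 h.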

Assay [11] is described as follows: A CellTox Green Cytotoxicity Assay to monitor cytotoxicity in HEK293 cells - 0 hour (AID 1224869). Also: nearly all actives have a fitted effect of over 50% in size. The method, boiled down: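 Cytotoxicity was tracked continuously in HEK293 cells by a DNA-binding dye excluded from viable cells. Compounds were transferred in DMSO 5 h after seeding; fluorescence was recorded at intervals up to 40 h.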
Assay [12] addresses Luciferin 4-monooxygenase (Photinus pyralis) (UniProt P08659). The assay can be described thus: qHTS assay to identify small molecule inhibitors of firefly luciferase (AID 1224835). Also: nearly all actives have a fitted effect of over 25% in size. Also: potency is read from the fitted curve at half-maximal effect. Summed up: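 Quantitative HTS format; KM concentrations of both substrates. Purified P. pyralis FLuc activity quantified from luminescence images.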
A short description of assay [13]: qHTS assay to identify small molecule agonists of the hypoxia (HIF-1) signaling pathway (AID 1224846; active = well fitted activation curve with a large enough effect in the signal ratio in the repeat runs, not every such curve was filed as active; the % refers to the signal ratio). Summed up: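 Steps: seed ME-180 HRE-bla cells (2,000/well, 0.5% dialyzed FBS); incubate 5 hrs at 37C; pin-transfer compounds or DMSO; incubate 17 hrs; add LiveBLAzer B/G substrate CCF4-AM; measure reporter activation by FRET.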
For assay [14], the target named is Nuclear receptor subfamily 1 group I member 3 (Homo sapiens) (UniProt Q14994). The assay can be described thus: qHTS assay to identify small molecule antagonists of the constitutive androstane receptor (CAR) signaling pathway (AID 1224838). Also: nearly all actives have a fitted effect of over 40% in size. Also: potency is read from the fitted curve at half-maximal effect. Summed up:
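Compounds were titrated across 15 concentrations onto HepG2 cells double-stably expressing hCAR and a CYP2B6-2.2kb reporter, together with 50 nM CITCO (final). After 24 h at 37 C, luciferase activity was measured by luminescence.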

Assay [15] has the same target. Briefly: qHTS assay to identify small molecule agonists of the constitutive androstane receptor (CAR) signaling pathway (AID 1224839).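 Also: HepG2 cells stably carrying human CAR and a CYP2B6 luciferase reporter; series mostly up to about 92 µM; nearly all actives have a fitted effect of over 15% in size.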 The method, boiled down: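 Using human hepatoma HepG2 cells engineered with hCAR and a CYP2B6-2.2kb reporter, 15-concentration compound series were incubated 24 h alongside PK11195 at 0.75 uM final, with luminescence quantified afterwards.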

Assay [16] is described as follows: qHTS assay to identify small molecule antagonists of the estrogen related receptor signaling pathway with the pleiotropic PPARgamma coactivator (PGC) from Tox21 10K library (AID 1224841; call rule not given here). The method, boiled down: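 Antagonism in this quantitative HTS is taken from loss of luciferase signal in PGC/ERR cells. Cells (2,000/well) are treated with compounds in DMSO after a 6 h settling period and read by One-Glo luminescence after 18 h.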

A short description of assay [17]: qHTS assay to identify small molecule agonists of the estrogen related receptor signaling pathway with the pleiotropic PPARgamma coactivator (PGC) from Tox21 10K library (AID 1224842). Also: nearly all actives have a fitted effect of over 15% in size. Summed up: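 PGC/ERR reporter cells (NTP line) were seeded 2,000 per well, rested 6 h at 37 C/5% CO2, then pin-dosed with compounds in DMSO for 18 h at 37 C; luciferase read by One-Glo luminescence after 30 min at room temperature.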

A short description of assay [18]: qHTS assay to identify small molecule antagonists of the estrogen related receptor (ERR) signaling pathway from Tox21 library (AID 1224848). Also: nearly all actives have a fitted effect of over 50% in size. Also: potency is read from the fitted curve at half-maximal effect. The method, boiled down:
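Cells: ERR line, 2,000/well; 6 h preincubation 37 C/5% CO2. Cpd in DMSO via pin tool; 18 h, 37 C. ONE-Glo, 30 min RT, luminescence.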

Nuclear receptor subfamily 1 group I member 3 (Homo sapiens), sequence (Q14994 whole entry, looked up): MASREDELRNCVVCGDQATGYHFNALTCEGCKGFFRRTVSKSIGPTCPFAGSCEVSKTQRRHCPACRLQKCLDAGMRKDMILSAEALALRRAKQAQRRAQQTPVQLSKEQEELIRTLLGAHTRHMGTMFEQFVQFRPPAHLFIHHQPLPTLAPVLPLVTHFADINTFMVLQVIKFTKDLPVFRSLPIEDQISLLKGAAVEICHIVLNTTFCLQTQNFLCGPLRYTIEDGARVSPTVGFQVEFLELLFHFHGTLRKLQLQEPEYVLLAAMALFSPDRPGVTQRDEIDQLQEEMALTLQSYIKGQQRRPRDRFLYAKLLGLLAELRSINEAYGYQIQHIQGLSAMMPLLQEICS
Luciferin 4-monooxygenase (Photinus pyralis), sequence (P08659 whole entry, looked up): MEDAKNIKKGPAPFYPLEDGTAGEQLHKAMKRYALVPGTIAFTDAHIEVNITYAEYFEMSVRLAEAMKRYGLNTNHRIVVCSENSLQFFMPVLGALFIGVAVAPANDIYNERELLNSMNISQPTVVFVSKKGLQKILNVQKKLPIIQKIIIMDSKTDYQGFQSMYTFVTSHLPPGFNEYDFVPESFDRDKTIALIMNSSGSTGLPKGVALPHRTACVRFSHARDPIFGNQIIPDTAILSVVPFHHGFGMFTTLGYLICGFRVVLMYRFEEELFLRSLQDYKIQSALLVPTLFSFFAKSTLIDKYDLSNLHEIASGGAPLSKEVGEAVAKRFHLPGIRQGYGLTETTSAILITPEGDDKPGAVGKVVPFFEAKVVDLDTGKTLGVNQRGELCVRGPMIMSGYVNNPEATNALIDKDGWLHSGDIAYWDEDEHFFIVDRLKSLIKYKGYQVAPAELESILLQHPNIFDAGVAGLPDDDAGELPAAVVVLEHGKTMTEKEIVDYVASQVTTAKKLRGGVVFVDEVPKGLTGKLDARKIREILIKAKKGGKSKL

In the case of `CCc1cc(C(N)=S)ccn1`, the Potency entry in assay [1], in assay [2], in assay [3], in assay [4], in assay [5] and in assay [6] was “inactive” in each case. In addition, the Potency result in assay [7], in [8], in assay [10] and in assay [11] was “inactive” in each case. Besides, the compound was classed as inactive in assay [9].

In the case of `CCn1cc(C(=O)O)c(=O)c2ccc(C)nc21`, the Potency entry in [12], in [2], in [3], in assay [5], in assay [6] and in assay [7] was “inactive” in each case. Moreover, the Potency entry in assay [8], in [10] and in assay [11] was “inactive” each time. For the same compound, the compound was called inactive in [9].

For `C#C[C@]1(O)CC[C@H]2[C@@H]3CCC4=CC(=O)CC[C@@H]4[C@H]3CC[C@@]21CC`, the Potency entry was “inactive and 54.5 µM (active)” in assay [1]; “inactive and 89.8 µM (active)” in [8]; 43.6 µM (active) and inactive in assay [10]. The Potency entry in assay [12], in assay [2], in [3], in assay [4], in [5] and in assay [6] was “inactive” throughout. The Potency result in assay [7] and in assay [11] was “inactive” each time. For the same compound, the call in assay [13] and in assay [9] was inactive.

`COc1ccc(O)cc1`: the Potency entry in [1], in assay [12], in assay [2], in assay [3], in assay [4] and in [5] was “inactive” in each case. In addition, the Potency entry in assay [8], in assay [10] and in assay [11] was “inactive” in each case. In assay [7], the Potency was 86.5 µM (active) and 89.8 µM (active) and 49.2 µM (active). Moreover, the result in [13] and in [9] was inactive.

With `COC1=CC(=O)C[C@@H](C)[C@]12Oc1c(Cl)c(OC)cc(OC)c1C2=O`, the Potency entry in assay [12], in assay [2], in assay [3], in [15], in assay [4] and in [16] was “inactive” throughout. In addition, the Potency result in assay [17], in assay [7], in assay [8], in assay [10] and in assay [11] was “inactive” throughout. Also, the Potency in assay [14] was 9.6 µM (active) and 13.7 µM (active); in [5], 9.6 µM (active) and 17.2 µM (active); in assay [18], 4.81 µM (active) and 7.7 µM (active) and 5.96 µM (active). For the same compound, the outcome in [13] and in assay [9] was inactive.

In the case of `Cc1cnc(NC(=O)C2=C(O)c3ccccc3S(=O)(=O)N2C)s1`, the Potency entry in [1], in [2], in assay [3], in [4], in assay [6] and in [7] was “inactive” each time. For the same compound, the Potency result in assay [8], in assay [10] and in assay [11] was “inactive” throughout. Besides, the Potency in assay [12] is 31.8 µM (active) and 22.4 µM (active) and 34.7 µM (active). The result in assay [9] was inactive.

Turning to `NC(=O)NO`, the Potency entry in assay [1], in [12], in assay [2], in assay [3], in [14] and in assay [4] was “inactive” each time. Also, the Potency entry in [5], in [6], in assay [7], in assay [8], in assay [10] and in assay [11] was “inactive” in each case. In addition, the compound was classed as inactive in [9].

`N[C@@H](Cc1c[nH]c2ccccc12)C(=O)O`: the Potency entry in assay [1], in assay [12], in [2], in assay [3], in assay [4] and in [5] was “inactive” each time. Also, the Potency entry in assay [6], in assay [7], in [8], in [10] and in assay [11] was “inactive” in each case. Besides, the call in [13] and in assay [9] was inactive.

For the compound `C[C@]12C=CC(=O)C=C1CC[C@@H]1[C@@H]2C(=O)C[C@@]2(C)[C@H]1CC[C@]2(O)C(=O)CO`, the Potency result in assay [1], in assay [12], in [2], in assay [3], in assay [14] and in assay [4] was “inactive” each time. The Potency entry in assay [5], in assay [6], in assay [7], in [8], in assay [10] and in assay [11] was “inactive” in each case. The compound was called inactive in assay [13] and in [9].

Turning to `C[C@]12CC[C@@H]3c4ccc(O)cc4CC[C@H]3[C@@H]1CCC2=O`, the Potency entry in [1], in [2], in [3], in assay [4], in assay [6] and in assay [7] was “inactive” in each case. Further, the Potency entry in assay [8] and in assay [11] was “inactive” throughout. Besides, the compound was classed as inactive in assay [13] and in assay [9].

Take `COC(=O)C1CCC(C(=O)OC)CC1` (stereo not given): the Potency entry in assay [1], in assay [12], in assay [2], in assay [3], in assay [4] and in [16] was “inactive” in each case. Further, the Potency result in [17], in [5], in assay [6], in assay [7], in assay [8] and in assay [18] was “inactive” throughout. The Potency entry in [10] and in assay [11] was “inactive” throughout. Besides, the outcome in [13] and in assay [9] was inactive.

As to `OC[C@@H](O)[C@@H](O)[C@H](O)[C@H](O)CO`, the Potency entry in assay [1], in assay [12], in assay [2], in assay [3], in [4] and in assay [16] was “inactive” throughout. The Potency result in assay [17], in [5], in assay [6], in assay [7], in [8] and in [18] was “inactive” each time. For the same compound, the Potency entry in assay [10] and in assay [11] was “inactive” each time. Also, the call in [13] and in assay [9] was inactive.

As to `COc1cc2c(c(OC)c1OC)-c1ccc(OC)c(=O)cc1[C@@H](NC(C)=O)CC2`, the Potency result in [1], in assay [12], in assay [2], in assay [7], in assay [8] and in [11] was “inactive” throughout. In addition, the Potency is 2.4 µM (active) and inactive in assay [4]; 24.3 nM (active) in [10]. Besides, the compound was classed as inactive in [13] and in assay [9].
